Holding throughout (parameters): scale not given: direction of the effect not stated beside the values
In test [1] the target is Protein translocase subunit SecA (Escherichia coli (strain K12)) (UniProt P10408). Nature of the test: Assay to Identify E. coli SecA ATPase Inhibitors. The note with it: 30 µM. The format is functional.
Test [2] deals with T1, Ubiquitin-activating enzyme e1, putative (Leishmania donovani (strain BPK282A1)) (UniProt E9BSI1).
T1 sequence (whole entry): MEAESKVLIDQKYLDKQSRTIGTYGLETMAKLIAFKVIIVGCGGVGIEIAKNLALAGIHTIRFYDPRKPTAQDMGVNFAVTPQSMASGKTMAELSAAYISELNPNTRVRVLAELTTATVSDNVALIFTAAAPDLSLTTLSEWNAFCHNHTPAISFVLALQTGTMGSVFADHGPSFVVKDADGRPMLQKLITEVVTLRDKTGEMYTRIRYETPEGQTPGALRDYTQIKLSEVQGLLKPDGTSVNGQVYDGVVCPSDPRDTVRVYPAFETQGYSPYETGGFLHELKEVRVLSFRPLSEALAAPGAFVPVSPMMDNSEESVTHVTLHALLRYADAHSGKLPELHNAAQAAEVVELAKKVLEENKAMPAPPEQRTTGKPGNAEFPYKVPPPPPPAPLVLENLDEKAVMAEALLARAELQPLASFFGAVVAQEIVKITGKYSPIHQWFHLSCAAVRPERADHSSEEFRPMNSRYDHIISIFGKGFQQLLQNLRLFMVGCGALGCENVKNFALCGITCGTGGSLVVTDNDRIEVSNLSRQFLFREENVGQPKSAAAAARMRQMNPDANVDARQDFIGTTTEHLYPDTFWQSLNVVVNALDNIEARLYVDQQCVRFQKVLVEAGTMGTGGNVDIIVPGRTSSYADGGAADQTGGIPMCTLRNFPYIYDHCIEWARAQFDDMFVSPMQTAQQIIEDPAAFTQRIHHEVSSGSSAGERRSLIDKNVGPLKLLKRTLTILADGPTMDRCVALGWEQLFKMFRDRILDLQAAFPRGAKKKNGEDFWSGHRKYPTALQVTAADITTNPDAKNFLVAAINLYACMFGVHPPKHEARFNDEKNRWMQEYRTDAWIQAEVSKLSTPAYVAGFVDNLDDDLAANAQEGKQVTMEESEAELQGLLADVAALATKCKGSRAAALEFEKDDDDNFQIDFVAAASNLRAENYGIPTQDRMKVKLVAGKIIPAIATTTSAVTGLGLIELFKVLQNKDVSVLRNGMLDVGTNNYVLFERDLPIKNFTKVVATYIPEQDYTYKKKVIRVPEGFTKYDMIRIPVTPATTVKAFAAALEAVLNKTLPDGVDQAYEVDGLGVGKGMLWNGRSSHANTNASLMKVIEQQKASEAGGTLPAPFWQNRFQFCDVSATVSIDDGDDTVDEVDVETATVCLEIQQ
Nature of the test: Leishmania donovani Ubiquitin Activating Enzyme (LdE1). The format is functional. The settings on record: 30 µM.

Test [3] addresses Sialic acid-binding Ig-like lectin 9 (Homo sapiens) (UniProt Q9Y336). Nature of the test: Hs-Siglec9 ALPHAscreen SOP 20170721. The settings on record: 10 µM.
A further test concerns Trypanosoma cruzi. Nature of the test: Trypanosoma cruzi phosphomannomutase and mannose-1-phosphate guanylyltransferase assay. The format is functional. The settings on record: 10 µM.
Test [4] has as its target T2, Arginase-2, mitochondrial (Homo sapiens) (UniProt P78540).
T2 sequence (whole entry): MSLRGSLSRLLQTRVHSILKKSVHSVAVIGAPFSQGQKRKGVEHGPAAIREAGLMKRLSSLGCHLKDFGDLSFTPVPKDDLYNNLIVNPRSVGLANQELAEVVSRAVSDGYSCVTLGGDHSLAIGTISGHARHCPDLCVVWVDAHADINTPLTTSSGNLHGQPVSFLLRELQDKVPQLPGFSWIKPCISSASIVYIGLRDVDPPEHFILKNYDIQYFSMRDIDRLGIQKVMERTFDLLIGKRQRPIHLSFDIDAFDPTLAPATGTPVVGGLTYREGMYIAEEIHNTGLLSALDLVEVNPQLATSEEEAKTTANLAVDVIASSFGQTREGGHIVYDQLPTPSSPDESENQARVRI
Nature of the test: in vitro enzyme assay to detect the production of urea directly proportional to the activity of Arginase II. Also: in the data most compounds retested in dose-response had high values. The note with it: 33.3 µM. The format is functional.

Test [5] has as its target T3, Proteasome subunit beta (Trypanosoma cruzi) (UniProt O96673).
T3 sequence (whole entry): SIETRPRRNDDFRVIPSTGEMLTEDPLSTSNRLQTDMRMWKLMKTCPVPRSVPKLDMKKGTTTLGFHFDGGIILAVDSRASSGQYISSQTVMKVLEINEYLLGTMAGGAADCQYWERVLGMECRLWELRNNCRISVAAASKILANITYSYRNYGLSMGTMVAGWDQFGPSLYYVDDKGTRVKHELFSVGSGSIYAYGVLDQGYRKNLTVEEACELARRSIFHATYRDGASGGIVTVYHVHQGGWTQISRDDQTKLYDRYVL
Briefly: Trypanosoma cruzi proteasome chymotrypsin-like activity (TcProtChymo) assay. Also: in the data most compounds retested in dose-response had high values. Type of test: functional. The note with it: 9.37 µM.

A further test is filed under the species Homo sapiens. Briefly: To identify inhibition of the IFN signalling (Jak-Stat) pathway via expression of an eGFP reporter gene under the control of an IFN-stimulated response element (ISRE) containing MxA promoter. The format is functional. The settings on record: 30 µM. (In general: A reporter such as luciferase makes a cellular process visible.)
Test [6] addresses T4, Tyrosyl-tRNA synthetase, putative (Trypanosoma cruzi (strain CL Brener)) (UniProt Q4DSP6).
T4 sequence (whole entry): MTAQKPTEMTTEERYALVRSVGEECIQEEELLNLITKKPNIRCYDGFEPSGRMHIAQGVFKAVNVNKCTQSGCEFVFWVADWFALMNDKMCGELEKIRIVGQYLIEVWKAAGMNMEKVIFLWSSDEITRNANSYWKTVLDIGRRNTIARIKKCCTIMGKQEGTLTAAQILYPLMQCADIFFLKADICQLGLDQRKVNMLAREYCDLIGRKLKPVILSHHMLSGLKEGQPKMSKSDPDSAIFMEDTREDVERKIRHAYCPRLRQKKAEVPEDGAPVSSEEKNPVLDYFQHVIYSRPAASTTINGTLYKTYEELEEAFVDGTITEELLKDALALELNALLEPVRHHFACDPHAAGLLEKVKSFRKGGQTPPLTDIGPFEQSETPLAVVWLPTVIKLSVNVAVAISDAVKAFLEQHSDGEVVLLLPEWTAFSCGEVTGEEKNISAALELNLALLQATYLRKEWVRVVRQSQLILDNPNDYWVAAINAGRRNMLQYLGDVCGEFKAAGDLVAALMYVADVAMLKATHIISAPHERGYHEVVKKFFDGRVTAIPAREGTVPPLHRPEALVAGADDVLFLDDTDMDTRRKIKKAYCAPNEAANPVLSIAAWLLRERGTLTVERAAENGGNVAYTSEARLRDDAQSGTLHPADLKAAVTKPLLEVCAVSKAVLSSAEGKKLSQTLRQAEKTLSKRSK
Briefly: Trypanosoma cruzi tyrosyl tRNA synthetase (TcYRS) _High Tyrosine SOP. Also: in the data most compounds retested in dose-response had high values. The format is functional. The settings on record: 30 µM.

Test [7] addresses T4, Tyrosyl-tRNA synthetase, putative (Trypanosoma cruzi (strain CL Brener)). Nature of the test: Trypanosoma cruzi tyrosyl tRNA synthetase (TcYRS) SOP. The format is functional. The note with it: 30 µM.
Test [8] addresses Chromo domain-containing protein 1 (Saccharomyces cerevisiae (strain ATCC 204508 / S288c) (Baker's yeast)) (UniProt P32657). Nature of the test: ScCHD-1 Enzyme Inhibition Assay. Also: in the data most compounds retested in dose-response had high values. Type of test: functional. The note with it: 30 µM.

For some assays here: Entries with a potency or affinity are not part of this list.

For 14 compounds, Percent Effect results are on record in ChEMBL document CHEMBL3988442, “University of Dundee, Small-Polar-MMV Screening Library” (2021).

Sequence of Sialic acid-binding Ig-like lectin 9 (Homo sapiens) (Q9Y336 whole entry): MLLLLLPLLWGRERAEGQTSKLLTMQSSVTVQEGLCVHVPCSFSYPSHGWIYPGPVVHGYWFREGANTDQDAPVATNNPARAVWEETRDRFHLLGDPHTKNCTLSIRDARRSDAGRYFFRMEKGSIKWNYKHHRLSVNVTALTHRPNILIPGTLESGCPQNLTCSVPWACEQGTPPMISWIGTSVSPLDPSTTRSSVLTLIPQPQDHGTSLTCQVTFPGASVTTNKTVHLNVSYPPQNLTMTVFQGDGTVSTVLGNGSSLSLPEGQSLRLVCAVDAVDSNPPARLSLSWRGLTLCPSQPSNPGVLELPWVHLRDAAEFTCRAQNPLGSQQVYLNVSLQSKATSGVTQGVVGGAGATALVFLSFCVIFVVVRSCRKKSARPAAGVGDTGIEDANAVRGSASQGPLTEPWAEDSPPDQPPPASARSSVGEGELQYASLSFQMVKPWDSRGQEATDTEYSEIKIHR
Sequence of Protein translocase subunit SecA (Escherichia coli (strain K12)) (P10408 whole entry): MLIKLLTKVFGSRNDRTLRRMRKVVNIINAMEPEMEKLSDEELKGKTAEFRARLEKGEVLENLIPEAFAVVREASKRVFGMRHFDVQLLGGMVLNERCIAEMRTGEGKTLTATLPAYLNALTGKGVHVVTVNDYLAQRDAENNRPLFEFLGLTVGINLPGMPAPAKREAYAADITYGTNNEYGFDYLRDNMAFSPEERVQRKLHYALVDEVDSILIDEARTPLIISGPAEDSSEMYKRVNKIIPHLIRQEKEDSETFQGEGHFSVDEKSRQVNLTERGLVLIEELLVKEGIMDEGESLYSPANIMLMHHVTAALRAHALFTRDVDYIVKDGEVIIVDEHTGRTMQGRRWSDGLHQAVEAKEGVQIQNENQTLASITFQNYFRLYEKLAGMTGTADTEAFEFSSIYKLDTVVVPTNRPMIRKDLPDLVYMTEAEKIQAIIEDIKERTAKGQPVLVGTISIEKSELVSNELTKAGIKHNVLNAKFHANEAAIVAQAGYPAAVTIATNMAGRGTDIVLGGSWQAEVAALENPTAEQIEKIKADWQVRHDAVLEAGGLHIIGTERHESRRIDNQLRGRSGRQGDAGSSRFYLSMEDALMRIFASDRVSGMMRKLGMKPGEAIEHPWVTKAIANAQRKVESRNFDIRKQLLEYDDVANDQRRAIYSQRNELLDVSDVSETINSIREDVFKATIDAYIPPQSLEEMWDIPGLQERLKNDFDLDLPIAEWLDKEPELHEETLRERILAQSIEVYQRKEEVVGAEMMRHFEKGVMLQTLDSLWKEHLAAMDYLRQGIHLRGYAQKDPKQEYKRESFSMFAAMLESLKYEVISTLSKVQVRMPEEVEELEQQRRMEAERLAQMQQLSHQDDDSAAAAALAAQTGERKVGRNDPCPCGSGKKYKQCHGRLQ
Sequence of Chromo domain-containing protein 1 (Saccharomyces cerevisiae (strain ATCC 204508 / S288c) (Baker's yeast)) (P32657 whole entry, the tested form may be a part): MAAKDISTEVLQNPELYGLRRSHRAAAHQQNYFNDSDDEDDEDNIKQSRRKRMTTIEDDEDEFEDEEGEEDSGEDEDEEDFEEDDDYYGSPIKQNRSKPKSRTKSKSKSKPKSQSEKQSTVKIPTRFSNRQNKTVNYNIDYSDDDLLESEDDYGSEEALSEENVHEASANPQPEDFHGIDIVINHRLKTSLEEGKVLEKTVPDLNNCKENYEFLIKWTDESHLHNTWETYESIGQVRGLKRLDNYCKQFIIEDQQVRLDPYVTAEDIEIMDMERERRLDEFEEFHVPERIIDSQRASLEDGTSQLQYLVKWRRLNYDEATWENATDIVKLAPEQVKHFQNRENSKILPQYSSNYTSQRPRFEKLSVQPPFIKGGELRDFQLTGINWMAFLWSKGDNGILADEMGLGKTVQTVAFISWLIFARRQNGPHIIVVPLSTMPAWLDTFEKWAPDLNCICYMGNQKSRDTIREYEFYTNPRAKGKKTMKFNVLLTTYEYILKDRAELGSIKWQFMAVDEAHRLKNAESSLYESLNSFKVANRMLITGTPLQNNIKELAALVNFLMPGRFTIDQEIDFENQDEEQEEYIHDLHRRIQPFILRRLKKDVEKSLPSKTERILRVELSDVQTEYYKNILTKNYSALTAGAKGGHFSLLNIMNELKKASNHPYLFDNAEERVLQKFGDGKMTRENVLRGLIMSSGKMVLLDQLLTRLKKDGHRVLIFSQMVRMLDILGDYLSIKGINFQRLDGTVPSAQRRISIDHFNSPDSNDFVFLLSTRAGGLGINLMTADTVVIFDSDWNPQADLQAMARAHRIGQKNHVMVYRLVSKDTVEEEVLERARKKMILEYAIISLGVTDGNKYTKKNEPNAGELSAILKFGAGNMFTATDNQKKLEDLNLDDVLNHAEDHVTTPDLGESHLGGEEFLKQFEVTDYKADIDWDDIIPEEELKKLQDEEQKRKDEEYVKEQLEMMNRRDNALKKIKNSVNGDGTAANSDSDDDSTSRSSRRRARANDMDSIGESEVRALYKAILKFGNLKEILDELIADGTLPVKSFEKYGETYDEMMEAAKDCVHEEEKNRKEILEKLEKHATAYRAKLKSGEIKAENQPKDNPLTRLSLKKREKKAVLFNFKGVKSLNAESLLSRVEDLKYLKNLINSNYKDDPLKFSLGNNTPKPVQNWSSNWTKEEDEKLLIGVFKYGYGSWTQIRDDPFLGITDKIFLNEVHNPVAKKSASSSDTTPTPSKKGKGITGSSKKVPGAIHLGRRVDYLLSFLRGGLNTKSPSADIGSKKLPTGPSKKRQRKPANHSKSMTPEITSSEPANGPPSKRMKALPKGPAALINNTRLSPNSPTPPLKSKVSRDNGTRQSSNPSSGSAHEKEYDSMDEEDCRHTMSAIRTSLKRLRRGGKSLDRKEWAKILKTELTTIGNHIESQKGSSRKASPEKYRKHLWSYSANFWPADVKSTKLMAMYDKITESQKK

Regarding `Cc1ccc(CC(=O)N2CCc3nnc(N(C)C)cc3C2)cn1`, the Percent Effect is 0.88% in [1]; 20.5% in test [2]; -4.67% in test [3]; -0.469% with Trypanosoma cruzi; 2.05% in test [4]; 13.6% in test [5]. In addition, the Percent Effect in the test listed under Homo sapiens is 16.2%; in test [6], 6.22%; in [7], 10.8%; in [8], -4.95%.

Regarding `O=C(c1ccncc1)N1CCC2(CC1)CC(Oc1cccnc1)CO2` (stereo not given), the Percent Effect in [1] is -6.1%; in [2] it was -16.9%; in [3], 6.5%; in the test with Trypanosoma cruzi, 2.43%; in test [4], -2.02%; in test [5], 5.91%. Moreover, the Percent Effect was -1.58% in the test filed under Homo sapiens, 3.68% in test [6], 2.56% in [7] and -0.282% in test [8].

As for `COc1ccc(C)cc1C(C)NC(=O)NCCCn1cncn1` (stereo not given), the Percent Effect was -2.2% in [1]; 18.7% in test [2]; 1.49% in test [3]; 1.81% in the test on Trypanosoma cruzi; 1.33% in test [4]; 13.5% in [5]. In addition, the Percent Effect was 4.64% in the test listed under Homo sapiens, 6.84% in [6], 20.5% in test [7] and -10.3% in test [8].

For `c1ccc(-c2cnc(CNC3CCCN(c4cccnn4)C3)o2)cc1` (stereo not given), the Percent Effect in [1] was -1.65%; in test [2] it was -23.1%; in [3], 5.28%; with Trypanosoma cruzi, 6.48%; in test [4], 1.23%; in test [5], 0.0853%. The Percent Effect was 7.96% in the test filed under Homo sapiens, 14.8% in test [6], 22.9% in test [7] and -1.17% in [8].

As to `CCc1ccsc1C(=O)N1CCN(CC(O)CC)CC1` (stereo not given), the Percent Effect in test [1] was -2.73%; in [2] it was 7.79%; in [3], 4.04%; in the test with Trypanosoma cruzi, 4.66%; in [4], -3.48%; in test [5], 0.877%. Besides, the Percent Effect was -8.47% in the test listed under Homo sapiens, 2.94% in [6], 21.2% in test [7] and -7.9% in test [8].

Consider `O=S(=O)(C1CC1)N1CCC2(CC1)CC(Oc1cccnc1)CO2` (stereo not given), for which the Percent Effect is -7.74% in test [1]; 9.09% in [2]; 4.03% in test [3]; 2.43% in the test on Trypanosoma cruzi; -3.24% in test [4]; -1.15% in test [5]. For the same compound, the Percent Effect in the test listed under Homo sapiens was -0.725%; in test [6] it was 3.68%; in test [7] it was 0%; in test [8], -0.139%.

Take `O=C(Nc1cccnc1)[C@H]1C[C@H]2OCC[C@H]2N(C(=O)c2ccsc2)C1`: the Percent Effect in test [1] is -4.32%; in test [2] it was 11.7%; in test [3] it was 13%; with Trypanosoma cruzi it was 4.58%; in [4] it was 17%; in test [5], 10.5%. Besides, the Percent Effect is -7.28% in the test listed under Homo sapiens, 4.74% in test [6], 12.8% in test [7] and 18.5% in test [8].

In the case of `c1cnn(CCNCc2csc(-c3ccsc3)n2)c1`, the Percent Effect in [1] is -6.54%; in test [2], -12.8%; in test [3] it was -10.8%; in the test on Trypanosoma cruzi, -5.92%; in test [4], -1.23%; in test [5], 20.6%. For the same compound, the Percent Effect in the test listed under Homo sapiens is 24.6%; in test [6], -6.22%; in test [7], -1.21%; in test [8], 0.287%.

As for `Cn1ncc(C(=O)N2CCCC(n3cccn3)C2)c1C1CC1` (stereo not given), the Percent Effect was -4.48% in [1]; 10.7% in [2]; 0.531% in test [3]; -3.61% with Trypanosoma cruzi; 3.1% in test [4]; 11.6% in test [5]. Further, the Percent Effect in the test listed under Homo sapiens is 8.56%; in [6] it was 2.63%; in test [7], 5.13%; in test [8], -7.06%.

Turning to `CN(C)C(=O)[C@@H]1CCO[C@@H]2CCN(Cc3ccc4c(c3)OCO4)C[C@@H]21`, the Percent Effect is -3.73% in test [1]; 11.7% in [2]; -6.65% in [3]; 7.5% with Trypanosoma cruzi; -4.86% in [4]; 10.9% in [5]. Besides, the Percent Effect worked out at 0.999% in the test listed under Homo sapiens, 3.68% in [6], 2.56% in test [7] and 2.41% in test [8].

`c1cnnc(N2CCCC2CNCc2nc(-c3ccsc3)no2)c1` (stereo not given): the Percent Effect was -4.07% in test [1]; -23.1% in [2]; -7.35% in [3]; 9.11% in the test on Trypanosoma cruzi; -6.15% in test [4]; 0.256% in [5]. The Percent Effect in the test listed under Homo sapiens is -10.2%; in [6], 5.26%; in [7], 6.02%; in [8], -1.74%.

On to `COc1cccc2c1OCC(C(=O)NC1CCN(S(C)(=O)=O)CC1)C2` (stereo not given), for which the Percent Effect was -2.9% in [1]; 16.2% in [2]; 3.48% in test [3]; 3.59% in the test on Trypanosoma cruzi; 12.2% in [4]; 18.7% in test [5]. Moreover, the Percent Effect turned out to be 16.9% in the test filed under Homo sapiens, 5.85% in test [6], 17.1% in [7] and 93.6% in test [8].

As to `Cc1nccn1C1CCCN(C(=O)COCC(F)(F)F)C1` (stereo not given), the Percent Effect in [1] was -0.686%; in test [2], 2.56%; in test [3], 10.1%; in the test with Trypanosoma cruzi, 0.845%; in test [4] it was -2.05%; in test [5], 0.597%. For the same compound, the Percent Effect in the test filed under Homo sapiens was -3.59%; in test [6], -3.35%; in test [7] it was -1.21%; in [8] it was -1.66%.

`COc1cccc(CN2CCC3(CCN(C(=O)[C@H]4CCCO4)CC3)C2)c1`: the Percent Effect was -2.54% in test [1]; 22.1% in test [2]; -5.6% in [3]; 0.188% in the test on Trypanosoma cruzi; 0% in test [4]; 12.6% in test [5]. The Percent Effect was -14.8% in the test filed under Homo sapiens, 10.6% in test [6], -2.5% in test [7] and -10.4% in test [8].
